# In PubChem BioAssay:
# Unmarked numbers belong to inactive results. Active and inactive are the calls of the source.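 Rule for the calls: active = thallium flux through the channel raised or lowered by more than 3 SD from vehicle-only wells, actives on both sides; inactive = the rest.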
# How the values were obtained:
# Experiment in all cases: BK channel mutant inhibitors and activators – cell-based, U2OS BacMam, thallium flux, beta subunits, selectivity assay, profiling panel (AID 1259406);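 note: initial slope of Thallos dye fluorescence rise after thallium is added; log ratio against the mean of 0.3% DMSO vehicle wells on the same plate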
# [1] = system: F380Y; conditions: U2OS BacMam BK variants, at 30 µM
# [2] = system: F380Y/beta1; conditions: U2OS BacMam BK variants, at 30 µM
# [3] = system: F380Y/beta2Delta; conditions: U2OS BacMam BK variants, at 30 µM
# [4] = system: F380Y/beta4; conditions: U2OS BacMam BK variants, at 30 µM
# [5] = target: Calcium-activated potassium channel subunit alpha-1 (Homo sapiens) + Leucine-rich repeat-containing protein 26 (Homo sapiens) (UniProt Q12791+Q2I0M4); conditions: U2OS BacMam BK variants, F380Y/Slo1WT/gamma1, at 30 µM
# [6] = system: R275C; conditions: U2OS BacMam BK variants, at 30 µM
# [7] = system: R275C/beta1; conditions: U2OS BacMam BK variants, at 30 µM
# [8] = system: R275C/beta2Delta; conditions: U2OS BacMam BK variants, at 30 µM
# [9] = system: R275C/beta4; conditions: U2OS BacMam BK variants, at 30 µM
# [10] = system: R275C/Slo1WT/beta2; conditions: U2OS BacMam BK variants, at 30 µM
# Calcium-activated potassium channel subunit alpha-1 (Homo sapiens) + Leucine-rich repeat-containing protein 26 (Homo sapiens), sequence (Q2I0M4 whole entry, looked up, one chain of several): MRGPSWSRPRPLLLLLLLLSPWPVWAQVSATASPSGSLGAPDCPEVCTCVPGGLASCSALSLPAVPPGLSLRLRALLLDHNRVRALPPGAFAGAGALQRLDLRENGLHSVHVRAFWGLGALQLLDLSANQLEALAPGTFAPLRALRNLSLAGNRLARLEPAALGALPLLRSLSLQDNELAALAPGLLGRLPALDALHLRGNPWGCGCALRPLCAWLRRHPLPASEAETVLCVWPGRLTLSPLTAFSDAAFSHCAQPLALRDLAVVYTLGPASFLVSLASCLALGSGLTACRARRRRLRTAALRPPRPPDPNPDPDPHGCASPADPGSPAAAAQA
SMILES,log fold change Tl+ flux [1],log fold change Tl+ flux [2],log fold change Tl+ flux [3],log fold change Tl+ flux [4],log fold change Tl+ flux [5],log fold change Tl+ flux [6],log fold change Tl+ flux [7],log fold change Tl+ flux [8],log fold change Tl+ flux [9],log fold change Tl+ flux [10]
CC(=O)Nc1ccc(S(=O)(=O)C[N+](=O)[O-])cc1,-0.0207,-0.00968,0.0255,-0.00689,0.00333,-0.0177,-0.00122,0.0327,-0.0178,-0.0147
CC(C)(C)c1cc(-c2nc(-c3ccc(C(F)(F)F)cc3)no2)n(Cc2ccccc2)n1,-0.0279,-0.0164,-0.0472,0.0114,-0.0649,0.0485,-0.0238,-0.0138,0.0105,0.0318
NC(=NC(=O)c1cccs1)c1cccs1,0.00622,0.0573,0.0445,0.0177,0.0217,0.0451,0.0586,0.0615,0.0555,0.0314
Cc1cc(Nc2ccc(F)cc2F)nc(SCc2c(Cl)cccc2Cl)n1,-0.0282,-0.0344,-0.0422,-0.123 (active),-0.039,-0.0547,-0.0316,-0.000965,-0.0113,-0.0702
CN1CCN(CC(=O)Nc2ccccc2Oc2ccccc2)CC1,0.0235,0.0196,0.0764,0.0239,0.0414,-2.9e-05,0.00212,0.00784,0.00808,0.0378
O=C1c2ccccc2C(=O)N1CNc1ccc(Oc2ccc(Cl)cc2)cc1,0.0258,0.986 (active),0.0357,0.151 (active),0.327 (active),0.06,0.443 (active),0.0194,0.104 (active),0.0127
Cc1nc(-c2ccc(S(=O)(=O)N3CCCN(c4ccc(C(F)(F)F)cn4)CC3)s2)cs1,0.00624,-0.00592,-0.0273,-0.105 (active),0.00148,-0.0736,-0.0131,-0.0332,-0.00508,0.0123
Cc1ccc(S(N)(=O)=O)c(I)c1,0.00642,0.0178,0.0148,-0.000543,-0.0495,0.0442,0.0166,-0.00341,0.00339,-0.0513
CSc1nc(C=Nc2cccc(Cl)c2)c(O)n1Cc1cccc(Cl)c1,-0.00291,0.208 (active),0.0623,-0.0889,0.0392,-0.03,0.102,0.137 (active),0.11 (active),-0.0459
CC(=NO)c1ccc2c(c1)C(C)(C)CCC2(C)C,-0.246 (active),-0.197 (active),-0.444 (active),-0.152 (active),-0.146 (active),-0.00509,0.0184,-0.00725,-0.0253,-0.0443
